In PubChem BioAssay (NCATS):
Records with an inconclusive call do not appear. The source made the active and inactive calls. Unless noted, the call rests on the fitted dose curve.

What was measured:
[1] = qHTS for Inhibitors of the Functional Ribonucleoprotein Complex (vRNP) of Lassa (LASV) Arenavirus: Viability assay - alamar blue signal for LASV Primary Screen (AID 1347083; calls by dose curve; tested in HEK293 reporter line; further: nearly all actives have a fitted effect of over 80% in size)
[2] = qHTS for Inhibitors of the Functional Ribonucleoprotein Complex (vRNP) of Lymphocytic Choriomeningitis Arenaviruses (LCMV): Viability assay - alamar blue signal for LCMV Primary Screen (AID 1347085; calls by dose curve; tested in HEK293 reporter line; further: nearly all actives have a fitted effect of over 80% in size)
[3] = target: Nucleoprotein (Lymphocytic choriomeningitis virus (strain Armstrong)) (UniProt P09992); assay: qHTS for Inhibitors of the Functional Ribonucleoprotein Complex (vRNP) of Lymphocytic Choriomeningitis Arenaviruses (LCMV): LCMV Primary Screen - GLuc reporter signal (AID 1347086); further: nearly all actives have a fitted effect of over 70% in size
Further: series mostly up to about 57 µM.
On the % scale 0 is the no-effect control and ±100 the full control effect.

Sequence of Nucleoprotein (Lymphocytic choriomeningitis virus (strain Armstrong)) (P09992 whole entry, looked up): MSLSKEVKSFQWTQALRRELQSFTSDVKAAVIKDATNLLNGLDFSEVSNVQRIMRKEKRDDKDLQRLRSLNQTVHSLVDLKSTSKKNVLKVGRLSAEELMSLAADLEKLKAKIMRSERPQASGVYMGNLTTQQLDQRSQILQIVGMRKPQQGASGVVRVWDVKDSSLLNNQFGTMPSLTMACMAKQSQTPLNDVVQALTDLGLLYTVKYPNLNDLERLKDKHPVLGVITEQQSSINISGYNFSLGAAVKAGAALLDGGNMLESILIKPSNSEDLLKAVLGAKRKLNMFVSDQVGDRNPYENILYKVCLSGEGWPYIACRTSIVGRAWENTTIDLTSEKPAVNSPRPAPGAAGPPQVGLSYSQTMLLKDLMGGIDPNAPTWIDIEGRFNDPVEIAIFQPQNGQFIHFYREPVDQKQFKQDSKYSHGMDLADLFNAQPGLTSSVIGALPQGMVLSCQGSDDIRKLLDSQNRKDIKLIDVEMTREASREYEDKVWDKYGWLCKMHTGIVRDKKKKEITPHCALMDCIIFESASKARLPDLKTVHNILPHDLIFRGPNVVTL

CC(=O)OCC[N+](C)(C)C
inactive: Potency [1] | Potency [2] | Potency [3]

CN(CC1(C)CCCO1)S(=O)(=O)c1ccc(Cl)c(S(N)(=O)=O)c1 (stereo unspecified)
inactive: Potency [1] | Potency [2] | Potency [3]

CC(=O)OCC(=O)[C@@]1(OC(C)=O)[C@@H](C)C[C@H]2[C@@H]3C[C@H](F)C4=CC(=O)C=C[C@]4(C)[C@@]3(F)[C@@H](O)C[C@@]21C
inactive: Potency [1] | Potency [2] | Potency [3]

O=C(O)c1c(O)c(-c2ccccc2)nc2ccccc12
inactive: Potency [1] | Potency [2] | Potency [3]

Nc1c[n+](N2CCOCC2)no1
inactive: Potency [1] | Potency [2] | Potency [3]

NC(=O)NS(=O)(=O)c1ccc(N)cc1
inactive: Potency [1] | Potency [2] | Potency [3]

O=C(N[C@H](CO)[C@H](O)c1ccc([N+](=O)[O-])cc1)C(Cl)Cl
inactive: Potency [1] | Potency [2] | Potency [3]

CC(=O)OC[C@H]1O[C@@H](OC(C)=O)[C@H](OC(C)=O)[C@@H]1OC(C)=O
inactive: Potency [1] | Potency [2] | Potency [3]

CC(C(=O)O)c1ccc2c(c1)[nH]c1ccc(Cl)cc12 (stereo unspecified)
inactive: Potency [1] | Potency [2] | Potency [3]

CCOC(=O)[C@H](CCc1ccccc1)N[C@@H](C)C(=O)N1CCC[C@H]1C(=O)O
inactive: Potency [1] | Potency [2] | Potency [3]

COc1ccc(-c2cc(=O)c3c(O)cc(O[C@@H]4O[C@H](CO[C@@H]5O[C@@H](C)[C@H](O)[C@@H](O)[C@H]5O)[C@@H](O)[C@H](O)[C@H]4O)cc3o2)cc1O
inactive: Potency [1] | Potency [2] | Potency [3]

CC(CCc1ccc(O)cc1)NCCc1ccc(O)c(O)c1 (stereo unspecified)
inactive: Potency [1] | Potency [2] | Potency [3]

COC(=O)N/N=C/c1c[n+]([O-])c2ccccc2[n+]1[O-]
inactive: Potency [1] | Potency [2] | Potency [3]

CN1CC(=O)NC1=N
inactive: Potency [1] | Potency [2] | Potency [3]

CC(C)=CCC1C(=O)N(c2ccccc2)N(c2ccccc2)C1=O
inactive: Potency [1] | Potency [2] | Potency [3]

COc1ccnc(CS(=O)c2nc3ccc(OC(F)F)cc3[nH]2)c1OC (stereo unspecified)
inactive: Potency [1] | Potency [2] | Potency [3]

C[C@H](CS)C(=O)N1CCC[C@H]1C(=O)O
inactive: Potency [1] | Potency [2] | Potency [3]

Cc1c[nH]c2ccccc12
inactive: Potency [1] | Potency [2] | Potency [3]

Cc1cc(CCCOc2c(C)cc(-c3noc(C(F)(F)F)n3)cc2C)on1
inactive: Potency [1] | Potency [2] | Potency [3]

CC(=O)N1CCN(c2ccc(OC[C@H]3CO[C@](Cn4ccnc4)(c4ccc(Cl)cc4Cl)O3)cc2)CC1
inactive: Potency [1] | Potency [2] | Potency [3]

O=C(O)Cc1csc(-c2ccc(Cl)cc2)n1
inactive: Potency [1] | Potency [2] | Potency [3]

NC(=O)c1ncn([C@@H]2O[C@H](CO)[C@@H](O)[C@H]2O)c1O
inactive: Potency [1] | Potency [2] | Potency [3]

Nc1ccn([C@@H]2O[C@H](CO)[C@@H](O)C2O)c(=O)n1 (stereo partly specified)
inactive: Potency [1] | Potency [2] | Potency [3]

COc1cc(C=O)ccc1O
inactive: Potency [1] | Potency [2] | Potency [3]

CO[C@@]1(NC(=O)CSC[C@@H](N)C(=O)O)C(=O)N2C(C(=O)O)=C(CSc3nnnn3C)CS[C@@H]21
inactive: Potency [1] | Potency [2] | Potency [3]

CC(=O)Nc1ccccc1
inactive: Potency [1] | Potency [2] | Potency [3]

CC1CC(OC(=O)c2ccccc2O)CC(C)(C)C1 (stereo unspecified)
inactive: Potency [1] | Potency [2] | Potency [3]

NNC(=O)c1ccncc1
inactive: Potency [1] | Potency [2] | Potency [3]

Cc1nc2ccccn2c(=O)c1CCN1CCC(C(=O)c2ccc(F)cc2)CC1
inactive: Potency [1] | Potency [2] | Potency [3]

CCN(CC)C(=O)/C(C#N)=C/c1cc(O)c(O)c([N+](=O)[O-])c1
inactive: Potency [1] | Potency [2] | Potency [3]

CC(C)(C)NCC(O)COc1ccc(NC(=O)NC2CCCCC2)cc1 (stereo unspecified)
inactive: Potency [1] | Potency [2] | Potency [3]

O=C1c2ccccc2CCc2ccccc21
inactive: Potency [1] | Potency [2] | Potency [3]

CCCCCCCC/C=C/C(=O)O
inactive: Potency [1] | Potency [2] | Potency [3]

CCCCCC[C@@H](CCC)C(=O)O
inactive: Potency [1] | Potency [2] | Potency [3]

NC(=S)N/N=C/c1cccnc1
inactive: Potency [1] | Potency [2] | Potency [3]

O=C(CN1CCNCC1)NC1CCCCC1
inactive: Potency [1] | Potency [2] | Potency [3]

Cc1ccc(C(=O)c2ccc(CC(=O)O)n2C)cc1
inactive: Potency [1] | Potency [2] | Potency [3]

OC[C@H]1O[C@@H](n2cnc3c2NC=NC[C@H]3O)C[C@@H]1O
inactive: Potency [1] | Potency [2] | Potency [3]

Cc1ccccc1OCC(O)CO (stereo unspecified)
inactive: Potency [1] | Potency [2] | Potency [3]

COC(=O)c1cc(Cl)ccc1NS(=O)(=O)C(F)(F)F
inactive: Potency [1] | Potency [2] | Potency [3]

O=C(O)Cc1ccc(OCCNC[C@H](O)c2ccccc2)cc1
inactive: Potency [1] | Potency [2] | Potency [3]

NCC[C@H](O)C(=O)N[C@@H]1C[C@H](N)[C@@H](O[C@H]2O[C@H](CN)[C@@H](O)[C@H](O)[C@@H]2O)[C@H](O)[C@@H]1O[C@H]1O[C@H](CO)[C@@H](O)[C@H](N)[C@@H]1O
inactive: activity change, negative = reduced viability [1] -4.3% [at 0.757 µM] | activity change, negative = lower viability [2] -4.65% [at 0.757 µM] | activity change, negative = inhibition [3] 19.2% [at 0.757 µM]
